# Entries with a potency or affinity are not part of this list.
# System: Escherichia coli
# Conditions: Concentration 20 uM; ASSAY_TEST Inhibition of Bacterial Growth; detection method Absorption (OD600); MEDIA CAMHB; plate type 384well; NBS; CORNING #3640; time 18 hr
row,Structure (SMILES),Inhibition [%]
1,CC1=NN(c2nc3ccccc3s2)C(=O)C1Cc1cccc2ccccc12 (stereo not given),0.69
2,COC(=O)c1c(NC(=O)c2cc3ccccc3oc2=O)sc2c1CCN(Cc1ccccc1)C2,12.69
3,COc1cccc(OC)c1C(=O)Nc1ccc(Cl)c(-c2nc3ccccc3s2)c1,-2.89
4,O=C(Nc1ccc(F)c(-c2nc3cc(-c4ccccc4)cnc3[nH]2)c1)N1CCCC1,-0.3
5,Cc1ccc(-c2cc(C(=O)Nc3cccnc3)c3cc(Br)ccc3n2)cc1,9.4
6,CCNC(=O)C(C)Nc1nc(-c2cccnc2)nc2sc(C)c(C)c12 (stereo not given),10.74
7,CCN(CC)CCCN1CCN(C(=O)c2cccc(-c3noc(C(F)(F)F)n3)c2)CC1,-1.62
8,CC(=O)N(CCN(C(=O)c1ccc(F)cc1)c1ccccc1)c1ccccc1,5.32
9,CCOC(=O)c1c(NC(=O)c2c(F)c(F)c(F)c(F)c2F)sc(C(N)=O)c1C,12.47
10,COc1ccc(N(CCc2cccc(C)n2)C(C)=O)cc1,6.06
11,Cc1nc(-c2ccccn2)nc(NCCc2ccc(S(C)(=O)=O)cc2)c1Cl,-2.55
12,CCc1nc2ccccc2n1CC(O)COc1cc(C)ccc1Cl (stereo not given),4.16
13,COc1ccc(Nc2ccccc2NC(=O)c2ccc(O)nc2)cc1,-4.3
14,O=C(NC1=NCCS1)c1sc2cc(F)ccc2c1Cl,-4.46
15,CN(C)CCNC(=O)N1CCCN(c2ncnc3cc(-c4ccccc4)sc23)CC1,3.44
16,Clc1cccc(CO[C@H]2CCc3ccccc3[C@@H]2n2ccnn2)c1,7.53
17,CN1CCC(c2cc(-c3ccncc3)c(-c3ccc(F)cc3)[nH]2)CC1,-2.15
18,Clc1ccc(CN2CCN(C3=NCCN3)CC2)cc1Cl,4.2

row,Structure (SMILES),Inhibition [%]
1,COc1cc(-c2cc(-c3ccc(S(C)(=O)=O)cc3)cnc2N)ccc1O,6.84
2,CCOc1ccc(-c2nc(NC(=O)CS(=O)(=O)c3ccccc3)sc2C)cc1,-0.36
3,CC(=O)Nc1ccc(NC(=O)c2cc(-c3cc(Cl)ccc3O)n[nH]2)cc1,10.03
4,Brc1c(-c2ccc3c(c2)OCO3)nc2ncccn12,5.08
5,COc1cc(CN2CCC3(C=Cc4ccccc43)CC2)cc2c1OCO2,-2.88
6,Cl.O[C@@H](c1cc(C(F)(F)F)nc2c(C(F)(F)F)cccc12)[C@H]1CCCCN1,15.86
7,O=C(NC1CC1)c1ccc(CSCc2ccccc2Cl)o1,-1.44
8,OCCc1ccc(Nc2nccc(-c3nnc4ccccn34)n2)cc1,6.52
9,Cc1c[nH]c(CCNC(=O)c2cc(-c3ccc(Cl)cc3)cs2)n1,10.78
10,CC(C)(C)c1cc(C(=O)N2CCN(c3nccnc3C#N)CC2)n(Cc2ccccc2)n1,10.32
11,COc1ccc(S(=O)(=O)Nc2ccc(CN3CCN(C(=O)c4cccc(C#N)c4)CC3)cc2)cc1,-0.19
12,COCC(C)NC(=O)CSc1ncnc2sc(-c3ccccc3)cc12 (stereo not given),9.3
13,Cc1cccc(-c2nc(Nc3ccncn3)c3sccc3n2)n1,8.12
14,O=C(NC1CC1)c1ccc(N2CCOc3ccc(Cl)cc32)s1,8.85
15,CS(=O)(=O)N1CCC(Cn2nc(Cc3cccc4ccccc34)c3c(N)ncnc32)CC1,3.3
16,CC(C)n1ncc2c(C(=O)NCC(c3cccs3)N3CCOCC3)cc(-c3ccccc3)nc21 (stereo not given),3.42
17,CCC(Sc1nc2ccccc2o1)C(=O)Nc1nccs1 (stereo not given),11.9

# Reference: ChEMBL document CHEMBL4513149, “CO-ADD screening of MMV (CH) - MMV compounds” (2021)
